Values joined by “and” are separate entries in the source; they are usually repeats but may differ in a detail not shown here. Identical values can stand only once. The whole screen tested about 16,000 compounds, of which about 5,700 (36%) were called active. About 24% were inconclusive and are not listed. The list shows a part of the results. Values without a mark were called inactive. Calls follow the shape of the dose curve; as a rule, active = well fitted curve in the direction sought with a large enough effect; inconclusive = small, poorly fitted or top-dose-only effect, or effect the other way; inactive = no such curve, though single readings can be large or run the other way.

Usually AC50 stands for the midpoint of the concentration-response curve, whichever way the signal moves.
% is scaled to controls: 0 for no effect and ±100 for the full control effect.

For the experiment, the target named is Cytochrome P450 1A2 (Homo sapiens) (UniProt P05177). In words: Cytochrome panel assay with activity outcomes. As to conditions: recombinant CYP, pro-luciferin dealkylation, luminescence, p450-cyp1a2; series mostly up to 57.1 µM.
Chain of Cytochrome P450 1A2 (Homo sapiens) (P05177 whole entry, looked up): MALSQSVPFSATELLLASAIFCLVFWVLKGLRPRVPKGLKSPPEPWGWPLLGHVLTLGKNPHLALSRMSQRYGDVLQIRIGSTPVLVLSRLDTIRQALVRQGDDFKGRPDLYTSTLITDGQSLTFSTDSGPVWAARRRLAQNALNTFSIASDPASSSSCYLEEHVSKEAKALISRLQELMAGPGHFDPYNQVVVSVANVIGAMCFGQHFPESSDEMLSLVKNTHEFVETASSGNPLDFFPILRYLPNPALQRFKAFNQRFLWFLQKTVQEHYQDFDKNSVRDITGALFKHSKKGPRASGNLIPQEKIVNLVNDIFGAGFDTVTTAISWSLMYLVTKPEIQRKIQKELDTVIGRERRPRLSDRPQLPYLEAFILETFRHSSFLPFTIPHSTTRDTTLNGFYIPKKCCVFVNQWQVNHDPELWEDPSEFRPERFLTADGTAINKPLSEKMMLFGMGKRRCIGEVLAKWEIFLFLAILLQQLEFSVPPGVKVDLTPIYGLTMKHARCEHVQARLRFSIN
With `O=C(O)CC[C@@]1(c2ccccc2)NC(=O)NC1=O`, the activity, negative = inhibition was -11.4% [at 11.4 µM].
With `CN(C)/N=N\c1nc[nH]c1C(N)=O`, the activity, negative = inhibition was -11.7% [at 25.6 µM].
Take `CCNc1ncc2nc(C)c(=O)n(Cc3ccc(F)cc3)c2n1`: the AC50 was 1.58 µM (active).
As to `CCOC(=O)c1[nH]c(COC(=O)CCOc2ccccc2OC)c(C(=O)OCC)c1C`, the AC50 was 8.91 µM (active).
As to `CCCCCOc1ccc(NC(=O)C(=O)NCCC2=CCCCC2)cc1`, the AC50 result was “inactive”.
Consider `O=C1OC(OC2CCCCC2)(c2ccccc2)c2ccccc21` (stereo not given), for which the AC50 entry is “inactive”.
Take `COc1ccc(C[C@@](C)(N)C(=O)O)cc1OC`: the AC50 result is “inactive”.
The same measure, in the same setting: under `CC(C)OCCCN1C(=O)c2ccccc2C1C(=O)NC1CCCCC1` (stereo not given) stands “inactive”; under `Cc1cnc(CNc2ncncc2-c2cccc(C#N)c2)cn1`, 12.6 µM (active); under `O=C(Cn1cccc1)NC1CCCCCC1`, “inactive”.
On to `O=C(O)CC[C@@H](NC(=O)c1ccccc1C(=O)O)C(=O)O`, for which the AC50 entry was “inactive”.
The same measure, in the same setting: to `CCOC(=O)CSc1nc(-c2ccccc2)nc2ccccc12` belongs 0.501 µM (active).
In the case of `CCCCN=c1sc(C(=O)OC)cc(=O)n1CCCC`, the AC50 is 0.251 µM (active).
`Cc1cc(C)n(-c2nc3c(c(=O)[nH]c(=O)n3C)n2CC(C)C)n1`: the AC50 entry was “inactive”.
With `O=C(NCCc1ccccn1)c1cc(C(=O)C2CCCCC2)c[nH]1`, the AC50 was 14.1 µM (active).
On to `CC(=O)NCCNc1ncnc2ccc(-c3cccc(NS(C)(=O)=O)c3)cc12`, for which the AC50 was 15.8 µM (active).
In the case of `COC(=O)c1nn(-c2ccccc2)c(-c2ccccc2)c1C(=O)c1ccccc1`, the AC50 result is “inactive”.
`COc1cccc(-c2nnc3n2N=C(C(C)(C)C)CS3)c1`: the AC50 is 2.82 µM (active).
As to `NS(=O)(=O)Cc1noc2ccccc12`, the AC50 result was “inactive”.
On the same count and under the same terms, to `O=C(N/C(=C\c1cccnc1)C(=O)N1CCOCC1)c1cccc(Br)c1` belongs “inactive”.
For `CCOC(=O)Cn1c(-c2ccccc2)nc2ccccc2c1=O`, the AC50 is 0.447 µM (active).
`CC(C)NC(=O)c1ccc2c(=O)n(Cc3ccco3)c(=S)[nH]c2c1`: the AC50 was 15.8 µM (active).
`CCCOc1ccc(C(=O)NNC(=S)NC(=O)CC)cc1`: the AC50 result is “inactive”.
For `CC1=C(C#N)C(Nc2ccc(Cl)cn2)(C(F)(F)F)C(=O)N1` (stereo not given), the AC50 result was “inactive”.
Take `Cc1noc(C)c1-c1nccc(NCc2cccs2)n1`: the AC50 was 0.501 µM (active).
Same read-out and setting: to `Cc1cnc(CNc2ccnc(-c3ccccc3C)n2)cn1` belongs 12.6 µM (active).
For the molecule `CCC[C@@H]1C[C@@]1(CCC)C(NC(=O)c1ccc(-c2ccccc2)cc1)c1cccc(Cl)c1` (stereo not given in full), the AC50 entry is “inactive”.
As to `Cc1cc(NC(=O)C2=C(O)c3ccccc3S(=O)(=O)N2C)no1`, the AC50 entry is “inactive”.
On to `CS(=O)(=O)N1CCC2(CCCN(C(=O)Nc3cccc(F)c3)C2)CC1`, for which the AC50 result is “inactive”.
Consider `COc1ccc(CCNC(=O)CCN2C(=O)C(C)Oc3ccc(C)cc32)cc1OC` (stereo not given), for which the AC50 result was “inactive”.
Still for that read-out and setting: under `O=C(N/N=C/c1ccc(Br)s1)c1ccccc1[N+](=O)[O-]` stands 14.1 µM (active).
In the case of `COc1ccccc1CNCc1cccs1`, the AC50 was 0.251 µM (active).
Turning to `C[C@H]1/C=C\CC(=O)OC[C@H](C)C(=O)N2CCC[C@@H]2C(=O)OC1`, the activity, negative = inhibition was 7.07% [at 11.4 µM].
Consider `COc1cccc(N=c2oc3c(C)ncc(CO)c3cc2C(N)=O)c1`, for which the AC50 is 4.47 µM (active).
With `COc1ccccc1-c1nccc(NCc2cnc(C)cn2)n1`, the AC50 is 12.6 µM (active).
As for `CCCCN(Cc1ccccc1)C(=O)c1cnc2n(c1=O)CCS2`, the AC50 result is “inactive”.
In the case of `COC(=O)c1cc(OC)c(OC)cc1NC(=O)CSc1ccc(C)cc1`, the AC50 is 1.78 µM (active).
Take `CCOC(=O)N/N=C1/C[C@@H](O)[C@@H](O)[C@@H]2[C@@H]3C(=O)N(c4cccc(Oc5ccccc5)c4)C(=O)[C@H]3CC[C@@H]12`: the activity, negative = inhibition is -6.44% [at 11.4 µM].
Consider `Cc1cc(OC(=O)c2cc(F)c(F)cc2Cl)nc(C)n1`, for which the AC50 result was “inactive”.
Same read-out and setting: to `COC(=O)[C@@]1(Cc2ccc(OC)cc2)[C@@H]2C(=CC(=O)[C@H]2CC(=O)C(=O)N2CCCC2)CN1C(=O)c1ccccc1` belongs “inactive”; to `C[C@@H]1C[C@H](OC(=O)[C@@H](O)c2ccccc2)CC(C)(C)N1C`, “inactive”; to `O=C(O)CS(=O)c1ccc2c3c(cccc13)C(=O)c1ccccc1-2` (stereo not given), 0.0631 µM (active).
Turning to `COc1cccc(C2NC(c3cccc(OC)c3O)C(C)C(=O)C2C)c1O` (stereo not given), the AC50 result was “inactive”.
Turning to `O=C(Nc1nnc(CCS(=O)(=O)c2ccc(Br)cc2)s1)c1ccc([N+](=O)[O-])cc1`, the AC50 result is “inactive”.
For the molecule `CCN1CCN(c2nn3c(=O)c4ccccc4nc3c3ccccc23)CC1`, the AC50 was 6.31 µM (active).
On to `CCCCNN`, for which the activity, negative = inhibition is -6.54% [at 2.29 µM].
Consider `O=C1c2ccccc2-c2n[nH]c3cccc1c23`, for which the AC50 was 0.0158 µM (active).
On to `CC1=CC(C)(C)NC(=S)N1c1cccc(C)c1`, for which the AC50 result is “inactive”.
Same read-out and setting: to `Cc1snc(SCC(=O)N/N=C(\N)COc2cccc(C(F)(F)F)c2)c1C#N` belongs 12.6 µM (active).
As to `O=C(O)c1cccnc1Nc1cccc(C(F)(F)F)c1`, the AC50 was 5.01 µM (active).
For the molecule `Fc1ccc(-c2cn3cc(C(F)(F)F)cc(Cl)c3n2)cc1`, the AC50 is 0.891 µM (active).
Consider `CN(C)CC[C@H](c1ccc(Cl)cc1)c1ccccn1`, for which the AC50 result is “inactive”.
As for `CC(C)(Oc1ccc([C@@H]2CC2(Cl)Cl)cc1)C(=O)O`, the AC50 entry was “inactive”.
As for `Nc1cc(-c2nn[nH]n2)ccc1F`, the AC50 result was “inactive”.
As for `CCOC(=O)C1CCCN(C(=O)c2sc3nc(-c4ccc(OC)cc4)cn3c2C)C1` (stereo not given), the AC50 is 20 µM (active).
Take `Cc1c(OC(=O)c2ccc([N+](=O)[O-])cc2)c2c(c[n+]1C)COC(C)(C)OC2`: the AC50 was 17.8 µM (active).
On to `CC(C)N1CCN(c2ccc(OC[C@@H]3CO[C@@](Cn4cncn4)(c4ccc(Cl)cc4Cl)O3)cc2)CC1`, for which the activity, negative = inhibition was -3.45% [at 25.6 µM].
As to `Cn1c(SCC(=O)N2CCN(S(=O)(=O)c3ccccc3)CC2)nc2ccccc21`, the AC50 result was “inactive”.
As for `Cc1ccc(N(C(=O)Cn2nnc(-c3ccc(F)cc3)n2)C(CC(C)C)C(=O)NCC2CCCO2)cc1` (stereo not given), the AC50 result is “inactive”.
On to `O=C(NNC(=S)Nc1ccccc1)C1CC1`, for which the AC50 entry is “inactive”.
Take `Cc1cc(OC(=O)c2ccccc2Cl)cc(=O)n1C`: the AC50 is 3.55 µM (active).
`Cc1ccccc1C(=O)N1CCN(c2ccc([N+](=O)[O-])c(NCc3ccco3)c2)CC1`: the AC50 result is “inactive”.
`O=C(c1cnc(N2CCN(c3ncccn3)CC2)c2ccccc12)N1CCN(c2ncccn2)CC1`: the AC50 entry was “inactive”.
`N=C(N)N1CCc2ccccc2C1`: the AC50 entry was “inactive”.
Take `O=C1c2ccccc2N[C@H](c2cc(Cl)cc(Cl)c2O)N1CCc1ccccn1`: the activity, negative = inhibition is 5.81% [at 2.29 µM].
Turning to `c1ccc2c(c1)oc1c(NCCCn3ccnc3)ncnc12`, the AC50 was 0.0562 µM (active).
For `CN(C)CCNC(=O)c1cc(Br)ccc1Cl`, the AC50 was 11.2 µM (active).
For `CCC(=S)/C=C1\Sc2ccccc2N1CCCS(=O)(=O)O`, the AC50 entry was “inactive”.
Still for that read-out and setting: under `COc1cccc(-c2cncnc2NCc2ccccc2)c1` stands 5.01 µM (active).
Regarding `CC(=O)N1CC2(CC2)CC1c1ccccc1` (stereo not given), the AC50 result is “inactive”.
Take `COc1cc([C@@H](O)CO)ccc1OS(=O)(=O)O`: the AC50 result is “inactive”.
On to `CCC1(c2ccccc2)C(=O)NCNC1=O`, for which the AC50 entry was “inactive”.
For the molecule `COCCCn1nnnc1SCC(=O)N1CCCC1`, the AC50 entry is “inactive”.
Turning to `Fc1ccc(Nc2ncncc2-c2ccoc2)cc1`, the AC50 was 0.316 µM (active).
On to `O=c1c2ccccc2nc2n1C(CSc1ccc(F)cc1)CN2` (stereo not given), for which the AC50 entry was “inactive”.
Turning to `COCCNC(=O)CCCCCn1c(=S)[nH]c2ccccc2c1=O`, the AC50 was 14.1 µM (active).
For the molecule `CC1(C)S[C@@H]2[C@H](NC(=O)C(N)c3ccccc3)C(=O)N2[C@H]1C(=O)O` (stereo not given in full), the AC50 result was “inactive”.
Turning to `CCOC(=O)c1cc(NC(=O)c2ccc(OC)cc2)c(=O)oc1-c1ccccc1`, the AC50 result was “inactive”.
As to `CS(=O)(=O)N1CCC2(CC1)CN(C(=O)Nc1ccccc1)C2`, the AC50 result is “inactive”.
Still for that read-out and setting: under `Cc1ccc(C)c(S(=O)(=O)NC(CC(C)C)C(=O)O)c1` (stereo not given) stands “inactive”; under `NC(N)=NN=Cc1c(Cl)cccc1Cl`, 7.94 µM (active) and 3.98 µM (active); under `COc1cccc(-c2ccc3ncnc(NCc4ccc(OC)cc4OC)c3c2)c1`, 2.51 µM (active).
Same read-out and setting: to `CC(C)Oc1ccc2ccccc2c1C=O` belongs 1.12 µM (active); to `COc1ccc(OC(=O)c2ccncc2)cc1`, 6.31 µM (active); to `O=C(NCc1ccccc1)c1sc(=S)n2c1[nH]c(=O)c1ccccc12`, 8.91 µM (active).
In the case of `Cn1c(=O)c2cc(S(=O)(=O)NCCC(=O)Nc3ccc(Cl)cc3)ccc2n(C)c1=O`, the AC50 result was “inactive”.
Consider `Cc1noc(C)c1C(=O)N1CCC2(CCCN(Cc3ccccc3)C2)CC1`, for which the AC50 result is “inactive”.
With `COC(=O)[C@@]1(Cc2ccc(F)cc2)[C@H]2c3cc(C(=O)N4CCCC4)n(CCc4c[nH]c5ccccc45)c3C[C@H]2CN1C(=O)c1ccccc1`, the AC50 entry is “inactive”.
`CN(C)c1ncc2nc(-c3cc(F)cc(F)c3)c(=O)n(Cc3ccc(F)cc3)c2n1`: the AC50 result is “inactive”.
Still for that read-out and setting: under `CCCC(=O)Nc1ccc(C(=O)NNC(=S)NC(=O)c2cccs2)cc1` stands “inactive”; under `N#Cc1c(-c2ccccc2)cc(C2CC2)nc1SCC(=O)c1cccs1`, 0.562 µM (active).
For `Nc1ccc(S(=O)(=O)NCCS(=O)(=O)O)cc1`, the activity, negative = inhibition is -3.14% [at 2.29 µM].
As for `COc1ccccc1NC(=O)CN1CCN(c2ccccc2F)CC1`, the AC50 was 25.1 µM (active).
In the case of `CC(C)NC(=O)N1CCCC2(CCN(C(=O)c3cccc(F)c3)CC2)C1`, the AC50 entry was “inactive”.
In the case of `OC(c1ccccc1)(c1ccc(F)cc1)C(c1ccccc1)N1CCOCC1` (stereo not given), the AC50 result is “inactive”.
For `CC(C)(C)c1ccc(C(=O)c2c[nH]c(C(=O)NCCCn3ccnc3)c2)cc1`, the AC50 was 5.62 µM (active).
On the same count and under the same terms, under `COc1ccccc1N1CCN(CCCCNC(=O)c2ccc3ccccc3c2)CC1` stands “inactive”.
Regarding `O=c1c(-c2ccc(F)cc2)nc2cnc(N3CCOCC3)nc2n1Cc1cccs1`, the AC50 is 12.6 µM (active).
On to `Cc1ccc(SCCCn2cnc3ccccc3c2=O)cc1`, for which the AC50 is 3.16 µM (active).
For the molecule `O=C(Nc1cccc(F)c1)Nc1ccccn1`, the AC50 was 2 µM (active).

For the origin of these results see PubChem BioAssay AID1851 (National Center for Advancing Translational Sciences (NCATS), 2009).
